Potency data for 14 molecules are collected here from PubChem BioAssay (NCATS).

Holding throughout (assay): qHTS profiling for inhibitors of Plasmodium falciparum proliferation (AID 504749); further: nearly all actives have a fitted effect of over 60% in size
Holding throughout (conditions): P. falciparum in erythrocytes, SYBR Green DNA, 72 h; series mostly up to 28.7 µM
(In general: In qHTS, concentration-response curves come from the screen itself.)

The subject of one assay is ATS95. The gist of the method: (§1)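 Three-day growth assay of blood-stage parasites in erythrocytes (0.3% parasitemia, 2.5% hematocrit) at 37 C, 5% CO2, quantified by SYBR Green DNA staining after overnight detergent lysis.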
In the next assay the test system is C2A. The method, boiled down: as §1
A further assay has as its system CP185. The method, boiled down:
as §1

The subject of a further assay is CP191. The method, boiled down: as §1
The test system of a further assay is CP192. The gist of the method:
as §1

The subject of the next assay is CP194. The gist of the method:
as §1

Another assay concerns CP201. The method, boiled down: as §1
The next assay relates to CP203. The method, boiled down:
as §1

The subject of a further assay is CP211. The method, boiled down:
as §1

Another assay concerns CP215. The method, boiled down:
as §1

Another assay has as its system CP217. The method, boiled down: as §1
The next assay has as its system CP237. The method, boiled down:
as §1

For a further assay, the system named is CP238. The gist of the method: as §1
The next assay has as its system CP247. The gist of the method:
as §1

Another assay deals with CP250. The gist of the method: as §1
A further assay deals with CP252. The method, boiled down: as §1
The next assay relates to CP256. The method, boiled down: as §1
A further assay concerns CP260. The method, boiled down: as §1
The test system of the next assay is CP262. The gist of the method:
as §1

The next assay relates to CP265. The gist of the method: as §1

Inconclusive results are not listed. Calls of active or inactive are those of the source. The call rests on the fitted dose curve; in most records, active means well fitted inhibition curve with a large enough effect; inconclusive means small, poorly fitted or top-dose-only effect; inactive means flat fitted curve, though single readings scatter.
Potency means the concentration at half of the fitted maximal effect.

With `CCCCCCCCCCCCCC(=O)OC(C)C`, the Potency entry in the assay with ATS95, in the assay on C2A, in the assay with CP185, in the assay with CP191, in the assay on CP192 and in the assay with CP194 was “inactive” each time. In addition, the Potency result in the assay on CP201, with CP203, with CP211, with CP215, with CP217 and in the assay on CP237 was “inactive” in each case. In addition, the Potency result in the assay on CP238, in the assay with CP247, in the assay with CP250, with CP252, with CP256 and with CP260 was “inactive” throughout. Moreover, the Potency entry with CP262 and with CP265 was “inactive” throughout.

Turning to `CCOC(=O)c1ccc(N)cc1`, the Potency entry in the assay with ATS95, in the assay with C2A, in the assay on CP185, in the assay on CP191, in the assay with CP192 and with CP194 was “inactive” in each case. For the same molecule, the Potency result in the assay on CP201, in the assay on CP203, in the assay on CP211, in the assay on CP215, in the assay with CP217 and in the assay on CP237 was “inactive” each time. Further, the Potency result with CP238, with CP247, with CP250, with CP252, in the assay with CP256 and in the assay on CP260 was “inactive” throughout. Besides, the Potency result in the assay on CP262 and in the assay on CP265 was “inactive” each time.

As to `CCN(CC)CCNC(=O)c1cc(Br)c(N)cc1OC`, the Potency entry in the assay with ATS95, in the assay on C2A, in the assay on CP185, with CP191, with CP192 and with CP194 was “inactive” throughout. Besides, the Potency result in the assay with CP201, in the assay with CP203, in the assay on CP211, in the assay on CP215, in the assay on CP217 and in the assay on CP237 was “inactive” throughout. Further, the Potency result in the assay on CP238, in the assay on CP247, in the assay on CP250, in the assay on CP252, with CP256 and in the assay with CP260 was “inactive” throughout. Further, the Potency entry with CP262 and in the assay on CP265 was “inactive” in each case.

On to `CCOc1ccccc1OCCN[C@H](C)Cc1ccc(OC)c(S(N)(=O)=O)c1`, for which the Potency result with ATS95, in the assay on C2A, in the assay on CP185, in the assay with CP191, in the assay on CP192 and in the assay on CP194 was “inactive” in each case. The Potency entry in the assay on CP201, with CP203, with CP211, in the assay on CP215, in the assay with CP217 and in the assay with CP237 was “inactive” in each case. The Potency result in the assay with CP238, with CP247, with CP250, in the assay with CP252, in the assay with CP256 and in the assay on CP260 was “inactive” each time. Besides, the Potency entry in the assay with CP262 and in the assay on CP265 was “inactive” each time.

On to `CCNC(=O)NCc1cccc(Cl)c1`, for which the Potency entry with ATS95, in the assay with C2A, in the assay on CP185, with CP191, in the assay with CP192 and in the assay on CP194 was “inactive” in each case. Further, the Potency result in the assay with CP201, in the assay on CP203, in the assay with CP211, in the assay with CP215, in the assay with CP217 and in the assay with CP237 was “inactive” each time. Further, the Potency entry with CP238, in the assay with CP247, in the assay on CP250, in the assay on CP252, in the assay with CP256 and with CP260 was “inactive” throughout. In addition, the Potency result in the assay with CP262 and in the assay with CP265 was “inactive” throughout.

`NCCNC(=O)c1ccc(Cl)cn1`: the Potency entry with ATS95, in the assay with C2A, in the assay with CP185, in the assay on CP191, in the assay with CP192 and in the assay on CP194 was “inactive” in each case. The Potency entry with CP201, in the assay with CP203, with CP211, with CP215, with CP217 and in the assay on CP237 was “inactive” throughout. Moreover, the Potency entry with CP238, in the assay with CP247, with CP250, in the assay with CP252, in the assay on CP256 and in the assay on CP260 was “inactive” each time. Also, the Potency entry in the assay with CP262 and in the assay on CP265 was “inactive” each time.

`CC(=O)Nc1ncc([N+](=O)[O-])s1`: the Potency result with ATS95, with C2A, in the assay with CP185, with CP191, with CP192 and with CP194 was “inactive” throughout. Besides, the Potency result in the assay on CP201, in the assay on CP203, in the assay with CP211, in the assay with CP215, in the assay on CP217 and in the assay with CP237 was “inactive” each time. In addition, the Potency entry in the assay on CP238, in the assay with CP247, in the assay with CP250, in the assay on CP252, in the assay on CP256 and with CP260 was “inactive” each time. The Potency result with CP262 and with CP265 was “inactive” throughout.

As for `CCN(CC)CCNC(=O)COc1ccc(OC)cc1`, the Potency entry with ATS95, in the assay on C2A, in the assay on CP185, in the assay with CP191, in the assay on CP192 and with CP194 was “inactive” throughout. Moreover, the Potency entry with CP201, with CP203, in the assay on CP211, in the assay on CP215, with CP217 and in the assay with CP237 was “inactive” each time. For the same molecule, the Potency entry in the assay with CP238, in the assay with CP247, in the assay on CP250, in the assay on CP252, with CP256 and with CP260 was “inactive” throughout. For the same molecule, the Potency entry with CP262 and in the assay on CP265 was “inactive” each time.

As to `CCCCCCCCCCCCCC[N+](C)(C)Cc1ccccc1`, the Potency in the assay on ATS95 was 7.08 µM (active); in the assay on C2A it was 3.98 µM (active); in the assay on CP185, 6.31 µM (active); in the assay with CP191, 2.51 µM (active); with CP192 it was 6.75 µM (active); in the assay with CP194, 6.75 µM (active). For the same molecule, the Potency in the assay on CP201 was 7.57 µM (active); with CP203 it was 6.01 µM (active); in the assay with CP211, 4.26 µM (active); with CP215, 5.36 µM (active); with CP217 it was 5.62 µM (active); in the assay on CP237 it was 5.62 µM (active). The Potency in the assay on CP238 was 7.08 µM (active); with CP247 it was 5.62 µM (active); with CP250 it was 11.2 µM (active); in the assay with CP252, 7.94 µM (active); with CP256, 7.94 µM (active); with CP260, 5.01 µM (active). Moreover, the Potency was 4.26 µM (active) with CP262 and 8.91 µM (active) in the assay with CP265.

`Cc1ccccc1OCC(O)CO` (stereo not given): the Potency entry with ATS95, in the assay with C2A, in the assay on CP185, with CP191, with CP192 and with CP194 was “inactive” throughout. Also, the Potency result with CP201, in the assay with CP203, in the assay with CP211, with CP215, with CP217 and in the assay with CP237 was “inactive” throughout. Moreover, the Potency entry in the assay on CP238, in the assay on CP247, with CP250, in the assay on CP252, in the assay with CP256 and in the assay on CP260 was “inactive” in each case. For the same molecule, the Potency result in the assay with CP262 and with CP265 was “inactive” each time.

Take `O=c1[nH]c(=O)n([C@H]2C[C@H](O)[C@@H](CO)O2)cc1F`: the Potency entry in the assay with ATS95, in the assay with C2A, with CP185, with CP191, with CP192 and in the assay with CP194 was “inactive” each time. The Potency entry in the assay on CP201, in the assay with CP203, with CP211, with CP215, with CP217 and with CP237 was “inactive” in each case. Further, the Potency result in the assay with CP238, with CP247, in the assay on CP250, in the assay on CP252, in the assay with CP256 and with CP260 was “inactive” each time. The Potency entry with CP262 and in the assay with CP265 was “inactive” throughout.

`Cc1c(-c2ccccc2)oc2c(C(=O)OCCN3CCCCC3)cccc2c1=O`: the Potency result in the assay with ATS95, in the assay with C2A, in the assay on CP185, with CP191, with CP192 and with CP194 was “inactive” in each case. Moreover, the Potency result in the assay on CP201, in the assay on CP203, in the assay with CP211, in the assay with CP215, in the assay on CP217 and with CP237 was “inactive” throughout. In addition, the Potency entry with CP238, in the assay with CP247, with CP250, in the assay with CP252, in the assay with CP256 and in the assay on CP260 was “inactive” in each case. Moreover, the Potency result in the assay on CP262 and with CP265 was “inactive” in each case.

`CCCCCCCC/C=C\CCCCCCCCN`: the Potency entry in the assay with ATS95, with C2A, in the assay on CP185, with CP191, in the assay on CP192 and in the assay with CP194 was “inactive” in each case. The Potency entry in the assay with CP201, in the assay with CP203, in the assay on CP211, with CP215, in the assay with CP217 and with CP237 was “inactive” each time. In addition, the Potency result in the assay on CP238, in the assay with CP247, in the assay on CP250, with CP252, in the assay on CP256 and in the assay with CP260 was “inactive” in each case. Also, the Potency result in the assay with CP262 and with CP265 was “inactive” throughout.

For the molecule `C[C@@H](O)[C@H]1C(=O)N2C(C(=O)O)=C(S[C@@H]3CN[C@H](CNS(N)(=O)=O)C3)[C@H](C)[C@H]12`, the Potency result with ATS95, in the assay on C2A, with CP185, with CP191, in the assay on CP192 and in the assay on CP194 was “inactive” each time. In addition, the Potency result with CP201, with CP203, with CP211, in the assay with CP215, in the assay on CP217 and with CP237 was “inactive” in each case. The Potency entry in the assay on CP238, in the assay with CP247, in the assay on CP250, with CP252, with CP256 and with CP260 was “inactive” in each case. In addition, the Potency result in the assay with CP262 and with CP265 was “inactive” in each case.
